Drawing on ChEMBL document CHEMBL1961873, “Compounds: GSK PKIS; Assays: Nanosyn kinase panel” (2012), this text covers inhibition for 16 compounds.

Assay [1] concerns the target T1, Tyrosine-protein kinase ITK/TSK (Homo sapiens) (UniProt Q08881).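 Also: values are mean percent inhibition of ITK from the GSK PKIS screen.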
T1 sequence (whole entry): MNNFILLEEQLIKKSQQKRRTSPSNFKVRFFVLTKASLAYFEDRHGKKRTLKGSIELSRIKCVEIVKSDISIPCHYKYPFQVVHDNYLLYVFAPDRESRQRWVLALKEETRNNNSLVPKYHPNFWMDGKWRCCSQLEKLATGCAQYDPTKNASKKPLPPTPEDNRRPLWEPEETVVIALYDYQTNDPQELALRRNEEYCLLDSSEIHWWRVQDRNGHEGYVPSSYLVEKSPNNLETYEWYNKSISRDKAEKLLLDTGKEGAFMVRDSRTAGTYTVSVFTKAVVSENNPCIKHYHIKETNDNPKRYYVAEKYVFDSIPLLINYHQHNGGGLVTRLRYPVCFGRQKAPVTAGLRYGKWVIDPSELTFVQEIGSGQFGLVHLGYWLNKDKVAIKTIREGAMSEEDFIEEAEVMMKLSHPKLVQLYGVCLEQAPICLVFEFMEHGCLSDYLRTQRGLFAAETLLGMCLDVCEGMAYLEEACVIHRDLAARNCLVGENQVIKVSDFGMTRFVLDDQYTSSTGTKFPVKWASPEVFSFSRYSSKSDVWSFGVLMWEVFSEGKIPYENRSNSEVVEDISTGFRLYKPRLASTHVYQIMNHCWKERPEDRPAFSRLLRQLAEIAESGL
Particulars: at 1 µM.

Assay [2] concerns the target Tyrosine-protein kinase JAK1 (Homo sapiens) (UniProt P23458). To be noted: at 0.1 µM.
Assay [3] shares this target. Particulars: at 1 µM.
Assay [4] deals with Tyrosine-protein kinase JAK2 (Homo sapiens) (UniProt O60674). To be noted: at 0.1 µM.
Tyrosine-protein kinase JAK2 (Homo sapiens), sequence (O60674 whole entry): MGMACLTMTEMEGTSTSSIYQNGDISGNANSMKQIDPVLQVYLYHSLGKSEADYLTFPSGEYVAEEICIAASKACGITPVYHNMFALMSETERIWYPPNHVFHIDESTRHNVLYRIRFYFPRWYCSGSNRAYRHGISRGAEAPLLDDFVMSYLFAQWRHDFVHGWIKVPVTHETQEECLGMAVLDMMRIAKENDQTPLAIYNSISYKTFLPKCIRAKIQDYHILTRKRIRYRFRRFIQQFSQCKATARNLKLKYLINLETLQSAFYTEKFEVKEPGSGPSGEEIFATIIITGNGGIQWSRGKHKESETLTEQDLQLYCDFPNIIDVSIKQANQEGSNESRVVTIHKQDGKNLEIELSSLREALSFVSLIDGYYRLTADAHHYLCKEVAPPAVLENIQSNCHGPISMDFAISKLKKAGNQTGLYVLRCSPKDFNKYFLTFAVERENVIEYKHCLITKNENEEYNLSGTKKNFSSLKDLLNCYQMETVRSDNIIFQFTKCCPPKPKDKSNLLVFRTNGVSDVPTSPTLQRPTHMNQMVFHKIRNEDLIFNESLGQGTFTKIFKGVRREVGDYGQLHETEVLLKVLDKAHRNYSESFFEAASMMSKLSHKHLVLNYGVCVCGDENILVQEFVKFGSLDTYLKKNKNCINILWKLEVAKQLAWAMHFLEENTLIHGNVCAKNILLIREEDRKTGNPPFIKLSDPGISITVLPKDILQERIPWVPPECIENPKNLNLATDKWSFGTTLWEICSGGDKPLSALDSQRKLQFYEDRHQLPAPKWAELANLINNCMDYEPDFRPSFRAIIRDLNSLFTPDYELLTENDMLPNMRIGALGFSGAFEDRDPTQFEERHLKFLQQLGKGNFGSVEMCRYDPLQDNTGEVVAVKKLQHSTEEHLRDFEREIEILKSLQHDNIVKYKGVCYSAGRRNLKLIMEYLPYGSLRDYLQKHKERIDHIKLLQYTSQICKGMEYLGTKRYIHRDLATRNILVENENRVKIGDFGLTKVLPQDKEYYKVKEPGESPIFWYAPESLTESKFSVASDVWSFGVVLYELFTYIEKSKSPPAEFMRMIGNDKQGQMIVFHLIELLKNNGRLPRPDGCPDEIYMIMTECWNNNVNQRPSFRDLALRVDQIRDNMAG
For assay [5] the target is unchanged. To be noted: at 1 µM.
Assay [6] concerns the target T2, Tyrosine-protein kinase JAK3 (Homo sapiens) (UniProt P52333).
T2 sequence (whole entry): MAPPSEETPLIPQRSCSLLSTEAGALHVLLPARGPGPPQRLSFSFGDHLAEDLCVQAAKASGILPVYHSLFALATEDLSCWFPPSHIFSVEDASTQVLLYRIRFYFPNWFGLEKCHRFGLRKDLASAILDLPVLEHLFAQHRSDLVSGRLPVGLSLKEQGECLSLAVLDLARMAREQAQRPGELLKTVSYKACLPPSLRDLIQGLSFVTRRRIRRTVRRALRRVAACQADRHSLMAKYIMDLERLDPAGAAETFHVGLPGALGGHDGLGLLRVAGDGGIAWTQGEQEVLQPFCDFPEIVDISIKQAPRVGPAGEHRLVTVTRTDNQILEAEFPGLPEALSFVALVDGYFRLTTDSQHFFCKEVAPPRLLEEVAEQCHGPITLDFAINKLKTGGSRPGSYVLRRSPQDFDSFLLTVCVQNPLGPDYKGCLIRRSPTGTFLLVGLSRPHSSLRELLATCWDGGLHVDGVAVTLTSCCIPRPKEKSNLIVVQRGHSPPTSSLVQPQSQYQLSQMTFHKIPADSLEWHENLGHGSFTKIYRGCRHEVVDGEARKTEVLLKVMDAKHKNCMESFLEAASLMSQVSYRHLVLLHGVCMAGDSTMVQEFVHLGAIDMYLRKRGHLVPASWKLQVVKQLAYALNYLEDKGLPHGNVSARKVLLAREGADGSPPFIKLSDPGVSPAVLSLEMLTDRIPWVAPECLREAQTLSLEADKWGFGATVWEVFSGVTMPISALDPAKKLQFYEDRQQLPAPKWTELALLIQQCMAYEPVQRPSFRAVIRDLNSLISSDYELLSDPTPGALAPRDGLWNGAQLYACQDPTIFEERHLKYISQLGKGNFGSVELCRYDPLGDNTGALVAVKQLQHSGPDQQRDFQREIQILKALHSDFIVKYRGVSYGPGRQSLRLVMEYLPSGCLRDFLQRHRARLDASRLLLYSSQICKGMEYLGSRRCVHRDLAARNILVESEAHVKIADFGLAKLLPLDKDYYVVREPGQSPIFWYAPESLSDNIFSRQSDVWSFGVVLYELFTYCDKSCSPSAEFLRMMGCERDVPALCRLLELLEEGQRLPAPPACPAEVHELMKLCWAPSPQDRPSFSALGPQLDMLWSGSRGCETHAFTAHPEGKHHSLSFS
To be noted: at 0.1 µM.

Assay [7] deals with T2, Tyrosine-protein kinase JAK3 (Homo sapiens). To be noted: at 1 µM.
Assay [8] addresses Vascular endothelial growth factor receptor 2 (Homo sapiens) (UniProt P35968). Particulars: at 0.1 µM.
The target is the same in assay [9]. To be noted: at 1 µM.
For assay [10], the target named is Mast/stem cell growth factor receptor Kit (Homo sapiens) (UniProt P10721). Particulars: at 0.1 µM.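 Also: values are mean inhibition of KIT, from the GSK PKIS dataset.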
Mast/stem cell growth factor receptor Kit (Homo sapiens), sequence (P10721 whole entry): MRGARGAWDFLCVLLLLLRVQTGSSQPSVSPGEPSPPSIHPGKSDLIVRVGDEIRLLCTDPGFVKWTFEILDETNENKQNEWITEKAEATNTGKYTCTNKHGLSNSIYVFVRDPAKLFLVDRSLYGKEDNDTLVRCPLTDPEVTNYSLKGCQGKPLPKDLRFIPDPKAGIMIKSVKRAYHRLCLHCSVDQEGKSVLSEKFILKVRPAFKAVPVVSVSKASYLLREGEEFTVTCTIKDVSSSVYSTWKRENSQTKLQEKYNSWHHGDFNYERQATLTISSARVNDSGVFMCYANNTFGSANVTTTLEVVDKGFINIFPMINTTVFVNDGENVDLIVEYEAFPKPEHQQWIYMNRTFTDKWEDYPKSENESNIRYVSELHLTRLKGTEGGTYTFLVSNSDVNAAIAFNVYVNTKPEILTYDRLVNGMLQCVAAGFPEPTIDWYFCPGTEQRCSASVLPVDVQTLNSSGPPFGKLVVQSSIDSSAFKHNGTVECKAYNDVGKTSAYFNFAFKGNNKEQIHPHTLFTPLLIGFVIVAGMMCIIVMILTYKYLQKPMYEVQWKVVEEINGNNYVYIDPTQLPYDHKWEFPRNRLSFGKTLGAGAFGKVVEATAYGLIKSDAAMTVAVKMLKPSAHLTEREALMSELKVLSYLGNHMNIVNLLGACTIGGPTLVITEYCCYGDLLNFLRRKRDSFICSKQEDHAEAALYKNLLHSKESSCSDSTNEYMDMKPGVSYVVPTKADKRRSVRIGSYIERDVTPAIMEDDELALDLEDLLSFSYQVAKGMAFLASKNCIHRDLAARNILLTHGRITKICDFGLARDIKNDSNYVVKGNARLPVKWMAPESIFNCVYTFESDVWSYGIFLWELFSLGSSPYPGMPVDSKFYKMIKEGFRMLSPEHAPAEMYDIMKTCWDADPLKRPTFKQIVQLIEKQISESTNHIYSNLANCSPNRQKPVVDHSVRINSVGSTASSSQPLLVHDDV

SMILES strings stand for the structures. Several values for one entry are separate records, joined by “and”; a condition that tells them apart may be missing. Equal entries are not always repeated.

Vascular endothelial growth factor receptor 2 (Homo sapiens), sequence (P35968 whole entry): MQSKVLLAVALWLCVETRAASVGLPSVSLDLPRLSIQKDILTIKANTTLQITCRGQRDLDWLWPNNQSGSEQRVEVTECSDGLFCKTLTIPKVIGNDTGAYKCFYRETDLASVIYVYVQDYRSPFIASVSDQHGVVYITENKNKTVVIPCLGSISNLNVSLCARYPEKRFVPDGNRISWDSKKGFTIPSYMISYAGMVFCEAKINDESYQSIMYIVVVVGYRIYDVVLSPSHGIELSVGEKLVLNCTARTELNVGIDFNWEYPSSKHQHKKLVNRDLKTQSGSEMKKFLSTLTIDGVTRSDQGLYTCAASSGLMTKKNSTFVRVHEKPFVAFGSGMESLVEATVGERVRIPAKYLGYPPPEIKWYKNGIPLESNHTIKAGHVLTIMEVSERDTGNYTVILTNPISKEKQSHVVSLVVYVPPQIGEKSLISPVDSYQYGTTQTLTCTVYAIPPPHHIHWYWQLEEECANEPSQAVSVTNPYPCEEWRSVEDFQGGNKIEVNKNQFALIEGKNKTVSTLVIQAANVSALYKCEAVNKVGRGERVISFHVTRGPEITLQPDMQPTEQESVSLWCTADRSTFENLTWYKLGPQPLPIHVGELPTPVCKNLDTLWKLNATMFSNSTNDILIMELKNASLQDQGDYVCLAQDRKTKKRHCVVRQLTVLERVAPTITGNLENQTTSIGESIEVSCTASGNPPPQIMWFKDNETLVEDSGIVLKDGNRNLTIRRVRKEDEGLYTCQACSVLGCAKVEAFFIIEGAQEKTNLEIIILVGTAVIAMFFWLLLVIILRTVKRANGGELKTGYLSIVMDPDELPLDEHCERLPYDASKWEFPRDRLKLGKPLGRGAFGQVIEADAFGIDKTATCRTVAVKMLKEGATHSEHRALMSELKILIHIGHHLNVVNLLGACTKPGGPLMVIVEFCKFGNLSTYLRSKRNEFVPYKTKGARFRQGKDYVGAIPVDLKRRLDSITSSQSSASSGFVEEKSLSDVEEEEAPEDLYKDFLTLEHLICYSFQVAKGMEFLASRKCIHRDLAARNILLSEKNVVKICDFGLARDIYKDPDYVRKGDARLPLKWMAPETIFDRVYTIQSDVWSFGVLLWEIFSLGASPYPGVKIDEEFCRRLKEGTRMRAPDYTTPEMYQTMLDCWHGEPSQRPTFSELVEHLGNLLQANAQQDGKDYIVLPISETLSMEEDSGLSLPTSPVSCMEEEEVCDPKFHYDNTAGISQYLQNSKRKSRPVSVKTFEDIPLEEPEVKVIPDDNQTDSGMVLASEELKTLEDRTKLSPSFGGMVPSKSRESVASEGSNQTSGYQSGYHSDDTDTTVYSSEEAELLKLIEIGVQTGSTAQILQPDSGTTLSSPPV
Tyrosine-protein kinase JAK1 (Homo sapiens), sequence (P23458 whole entry): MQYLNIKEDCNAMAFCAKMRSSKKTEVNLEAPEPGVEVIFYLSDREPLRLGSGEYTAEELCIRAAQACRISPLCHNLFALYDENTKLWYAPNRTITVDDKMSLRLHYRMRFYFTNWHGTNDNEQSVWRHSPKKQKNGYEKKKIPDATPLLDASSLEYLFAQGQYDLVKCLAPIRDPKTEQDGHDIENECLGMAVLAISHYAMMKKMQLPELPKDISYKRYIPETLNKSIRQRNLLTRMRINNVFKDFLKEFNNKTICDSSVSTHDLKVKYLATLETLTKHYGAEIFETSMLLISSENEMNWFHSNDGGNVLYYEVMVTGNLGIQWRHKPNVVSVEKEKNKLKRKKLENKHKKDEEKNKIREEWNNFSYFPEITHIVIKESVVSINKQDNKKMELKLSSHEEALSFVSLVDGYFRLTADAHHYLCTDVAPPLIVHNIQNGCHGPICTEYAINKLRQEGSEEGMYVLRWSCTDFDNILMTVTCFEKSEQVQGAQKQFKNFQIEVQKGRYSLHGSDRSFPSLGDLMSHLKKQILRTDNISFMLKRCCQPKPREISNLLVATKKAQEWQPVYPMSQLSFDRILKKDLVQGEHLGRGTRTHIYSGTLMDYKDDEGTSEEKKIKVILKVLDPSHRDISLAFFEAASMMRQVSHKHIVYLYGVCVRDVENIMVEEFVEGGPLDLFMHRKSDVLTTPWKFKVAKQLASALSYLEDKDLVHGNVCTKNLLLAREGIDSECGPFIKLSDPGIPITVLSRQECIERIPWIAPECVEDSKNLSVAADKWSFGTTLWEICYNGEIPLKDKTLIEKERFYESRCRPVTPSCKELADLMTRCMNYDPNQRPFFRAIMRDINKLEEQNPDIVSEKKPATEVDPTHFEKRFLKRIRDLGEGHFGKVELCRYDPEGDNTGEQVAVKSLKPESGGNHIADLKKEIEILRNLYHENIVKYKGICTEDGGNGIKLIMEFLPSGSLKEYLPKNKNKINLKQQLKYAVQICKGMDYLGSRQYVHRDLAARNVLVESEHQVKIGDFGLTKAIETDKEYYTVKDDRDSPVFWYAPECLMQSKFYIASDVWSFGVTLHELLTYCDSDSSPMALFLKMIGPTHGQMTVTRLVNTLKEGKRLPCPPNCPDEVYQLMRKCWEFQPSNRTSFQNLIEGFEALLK

As for `Cc1cc(O)cc(C)c1/C=C/c1cncc(C(=O)OC(C)(C)C)c1`, the inhibition – broadly, the drop in the measured response relative to a control, in per cent – in assay [1] is 2.71%; in [2], 1.99%; in assay [3], 7.09%; in [4], 1.65%; in [5] it was 3.69%; in [6], 0.72%. The inhibition was 6.16% in [7], 4.17% in assay [8], 6% in assay [9] and 38.3% in assay [10].

Take `CCS(=O)(=O)c1ccc(OC)c(Nc2ncc(-c3cccc(F)c3)o2)c1`: the inhibition in assay [1] is 6.38%; in assay [2] it was 7.39%; in assay [3], 10.4%; in assay [4], 3.25%; in assay [5], 2.43%; in [6], -1.97%. In addition, the inhibition in assay [7] was found to be 0.45%; in assay [8], 46.8%; in [9] it was 77%; in assay [10], 74.7%.

Turning to `CC1=C(C(=O)Nc2ccc3[nH]nc(C)c3c2)C(c2ccc(C(F)(F)F)cc2)CC(=O)N1` (stereo not given), the inhibition came to 7.86% in [1]; 38.5% in assay [2]; 70.7% in assay [3]; 31.1% in assay [4]; 82.4% in assay [5]; 15.6% in assay [6]. Moreover, the inhibition in assay [7] amounted to 68.8%; in [8] it was 5.36%; in assay [9], 11%; in [10], 2.41%.

In the case of `FC(F)(F)CNc1nccc(-c2cnn3ncccc23)n1`, the inhibition was 1% in [1]; 1.9% in assay [2]; 2.18% in assay [3]; 1.39% in assay [4]; -0.82% in assay [5]; -1.54% in [6]. Besides, the inhibition in assay [7] is -1.63%; in [8], 2.14%; in [9], 4.88%; in assay [10] it was 2.28%.

Take `O=C(O[C@H]1CN[C@H](C#Cc2cc3ncnc(Nc4ccc5c(cnn5Cc5ccccc5)c4)c3s2)C1)N1CCOCC1`: the inhibition was -0.49% in assay [1]; 0.1% in assay [2]; 3.26% in [3]; -0.37% in assay [4]; -1.59% in [5]; -0.78% in assay [6]. Further, the inhibition in [7] is 1.24%; in assay [8], -0.01%; in assay [9], 8.91%; in assay [10], -3.59%.

`COc1c(C(N)=O)cc(-c2ccc(Cl)cc2)cc1-c1ccc(S(N)(=O)=O)cc1`: the inhibition in [1] came out at 2.4%; in assay [2], 1.1%; in [3], 3.15%; in [4], 2.98%; in [5], 3.05%; in assay [6] it was 0.08%. Besides, the inhibition is -0.75% in [7], 6.96% in [8], 9.32% in assay [9] and 6.94% in assay [10].

For the compound `CN(c1ccc(NC(=O)NCCN2CCOCC2)cc1)c1ccnc(Nc2ccc(CS(C)(=O)=O)cc2)n1`, the inhibition in [1] was 9.06%; in [2] it was 3.28%; in assay [3], 15%; in [4] it was 0.02%; in [5] it was 9.94%; in assay [6] it was -0.77%. Besides, the inhibition in assay [7] is 7.15%; in assay [8], 7.07%; in assay [9], 34.8%; in assay [10] it was 60.2%.

Turning to `c1ccc(-c2n[nH]cc2-c2ccnc(-c3ccc(OCCn4ccnc4)cc3)c2)nc1`, the inhibition in assay [1] was 2.03%; in assay [2], 0.34%; in [3], 6.98%; in [4], 0.38%; in assay [5], 3.12%; in assay [6] it was -0.46%. For the same compound, the inhibition stood at 4.76% in [7], 19.9% in [8], 65.9% in assay [9] and 1.62% in assay [10].

On to `COc1ccc2ncn(-c3cc(O[C@H](C)c4ccccc4C(F)(F)F)c(C(N)=O)s3)c2c1`, for which the inhibition was 1.39% in assay [1]; -0.98% in [2]; 5.43% in assay [3]; 1.01% in assay [4]; -1.12% in assay [5]; 0.5% in assay [6]. The inhibition is 6.44% in [7], 2.92% in assay [8], 14.1% in [9] and -1.6% in assay [10].

As to `Cc1nnc(-c2cccc(-c3ccc(C(=O)NCC4CC4)cc3)c2)o1`, the inhibition in assay [1] is 2.05%; in [2], 2.76%; in assay [3], 9.78%; in assay [4] it was 1.87%; in [5], 2.79%; in assay [6] it was -1.21%. Besides, the inhibition came to 0.46% in assay [7], 6.85% in assay [8], 9.47% in assay [9] and 7.19% in assay [10].

In the case of `CCS(=O)(=O)c1ccc(OC)c(Nc2ncc(-c3cccc(C(C)=O)c3)o2)c1`, the inhibition was 2.71% in [1]; 0.61% in assay [2]; 6.56% in assay [3]; 0.16% in [4]; 1.8% in [5]; -1.13% in assay [6]. Moreover, the inhibition amounted to 1.72% in [7], 16.4% in assay [8], 58.9% in assay [9] and 19.7% in assay [10].

For `CN1CCC(C(=O)Nc2n[nH]c3nc(-c4ccc(O)cc4)c(Br)cc23)CC1`, the inhibition is -1.94% and 1.71% in assay [1]; 2.37% and 1.02% in [2]; 19.7% and 3.43% in [3]; 1.01% and -0.3% in assay [4]; 1.49% and 1.42% in assay [5]; -3.69% and -1.35% in assay [6]. In addition, the inhibition in [7] was -2.24% and 0.59%; in assay [8] it was 7.52% and 6.12%; in [9], 24.5% and 23.2%; in assay [10], 3.81% and 2.92%.

As to `Fc1cccc(COc2ccc(Nc3ncncc3C#Cc3ccccc3)cc2Cl)c1`, the inhibition was 1.93% in [1]; 2.37% in [2]; 14.7% in assay [3]; 1.34% in assay [4]; 2.01% in assay [5]; -1.12% in assay [6]. For the same compound, the inhibition turned out to be 0.1% in assay [7], 5.83% in [8], 6.38% in assay [9] and 3.62% in assay [10].

Consider `CC1=C(C(=O)Nc2ccc3[nH]ncc3c2)C(c2ccc(F)cc2)N=C(c2ccc(C(F)(F)F)nc2)N1` (stereo not given), for which the inhibition amounted to 2.33% in [1]; 1.34% in [2]; 1.91% in assay [3]; 1.27% in [4]; 2.08% in assay [5]; 0.58% in assay [6]. Also, the inhibition in assay [7] is 1.34%; in assay [8], 5.88%; in assay [9], 9.39%; in assay [10], 4.11%.

Regarding `CS(=O)(=O)CCNCc1ccc(-c2ccc3ncnc(Nc4ccc(OCc5ccccc5)cc4)c3c2)o1`, the inhibition is 2.16% in [1]; 6.4% in [2]; 5.72% in [3]; 1.29% in assay [4]; 0.35% in assay [5]; -2% in assay [6]. The inhibition in [7] is -1.45%; in assay [8] it was 3.83%; in assay [9] it was 6.56%; in assay [10], 2.46%.

For the compound `CS(=O)(=O)CCNCc1ccc(-c2ccc3ncnc(Nc4ccc(OCc5cccc(C(F)(F)F)c5)cc4)c3c2)o1`, the inhibition was 1.4% in assay [1]; 1.68% in [2]; 1.38% in assay [3]; 4.27% in [4]; 3.35% in assay [5]; -1.49% in assay [6]. The inhibition in assay [7] stood at 0.32%; in assay [8], 5.19%; in assay [9], 11%; in assay [10] it was 4.53%.
